Results filed as inconclusive are left out. The source made the active and inactive calls. The call rests on the fitted dose curve; in most records, active means well fitted inhibition curve with a large enough effect; inconclusive means small, poorly fitted or top-dose-only effect; inactive means flat fitted curve, though single readings scatter.
Biological target: Voltage-gated inwardly rectifying potassium channel KCNH2 (Homo sapiens) (UniProt Q12809)
Experiment: qHTS Assay for Small Molecule Inhibitors of the Human hERG Channel Activity (AID 588834);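 further: top concentration of the series differs between compounds; lower thallium flux fluorescence means stronger hERG block; nearly all actives have a fitted effect of over 50% in size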
Details: U2OS BacMam hERG, FluxOR thallium flux fluorescence; series mostly up to 92.2 µM
Method in brief: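 Measured: FluxOR fluorescence after thallium stimulation in U2OS cells transduced with hERG by baculovirus. Compounds pre-incubated around 10 min; medium Opti-MEM with 2% FCS. AC50 from Hill equation.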

Chain of Voltage-gated inwardly rectifying potassium channel KCNH2 (Homo sapiens) (Q12809 whole entry, looked up): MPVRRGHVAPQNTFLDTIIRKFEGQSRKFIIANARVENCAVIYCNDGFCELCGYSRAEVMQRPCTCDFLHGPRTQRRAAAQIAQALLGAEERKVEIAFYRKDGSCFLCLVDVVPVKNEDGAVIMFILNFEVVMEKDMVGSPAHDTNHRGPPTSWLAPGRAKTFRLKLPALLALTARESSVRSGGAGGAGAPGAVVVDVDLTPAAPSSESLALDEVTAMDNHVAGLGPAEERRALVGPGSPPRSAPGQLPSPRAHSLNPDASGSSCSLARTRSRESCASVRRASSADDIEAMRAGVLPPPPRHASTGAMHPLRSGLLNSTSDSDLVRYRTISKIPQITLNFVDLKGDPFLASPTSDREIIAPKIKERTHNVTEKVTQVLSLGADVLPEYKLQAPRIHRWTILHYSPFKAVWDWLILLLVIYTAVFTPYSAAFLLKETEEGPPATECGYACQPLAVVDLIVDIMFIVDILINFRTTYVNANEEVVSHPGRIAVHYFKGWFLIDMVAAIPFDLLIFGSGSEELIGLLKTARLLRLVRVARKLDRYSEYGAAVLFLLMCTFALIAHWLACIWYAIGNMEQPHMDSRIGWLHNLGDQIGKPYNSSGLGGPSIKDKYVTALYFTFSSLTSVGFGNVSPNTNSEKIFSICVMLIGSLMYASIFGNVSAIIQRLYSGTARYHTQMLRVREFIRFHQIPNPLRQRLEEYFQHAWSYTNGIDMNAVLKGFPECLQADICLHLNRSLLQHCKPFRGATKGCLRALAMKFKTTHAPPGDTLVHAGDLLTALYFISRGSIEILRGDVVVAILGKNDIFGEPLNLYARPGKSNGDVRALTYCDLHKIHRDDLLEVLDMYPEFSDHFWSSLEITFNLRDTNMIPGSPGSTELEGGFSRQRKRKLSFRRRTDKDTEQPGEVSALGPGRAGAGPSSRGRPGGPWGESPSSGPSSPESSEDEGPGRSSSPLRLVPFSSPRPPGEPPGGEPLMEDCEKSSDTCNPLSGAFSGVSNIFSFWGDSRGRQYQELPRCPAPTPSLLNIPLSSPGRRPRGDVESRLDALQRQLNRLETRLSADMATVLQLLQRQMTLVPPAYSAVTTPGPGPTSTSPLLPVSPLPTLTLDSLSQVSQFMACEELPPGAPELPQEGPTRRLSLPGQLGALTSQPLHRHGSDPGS

Compound	outcome
Cc1cc(O)c2c(c1)C(=O)c1cccc(O)c1C2=O	inactive
N=c1ccn2c(n1)O[C@H]1[C@@H](O)[C@@H](CO)O[C@H]12	inactive
